# Out of some 16,000 compounds screened, about 5,100 (32%) were called active. About 25% were inconclusive and are not listed. The list shows a part of the results. Values without a mark were called inactive. Calls follow the shape of the dose curve; as a rule, active = well fitted curve in the direction sought with a large enough effect; inconclusive = small, poorly fitted or top-dose-only effect, or effect the other way; inactive = no such curve, though single readings can be large or run the other way.
# Target: Cytochrome P450 3A4 (Homo sapiens) (UniProt P08684)
# Experiment: Cytochrome panel assay with activity outcomes
# Details: recombinant CYP, pro-luciferin dealkylation, luminescence, p450-cyp3a4; series mostly up to 57.1 µM; activity, negative = inhibition: at the top concentration
# % is scaled to controls: 0 for no effect and ±100 for the full control effect.
# Chain of Cytochrome P450 3A4 (Homo sapiens) (P08684 whole entry, looked up): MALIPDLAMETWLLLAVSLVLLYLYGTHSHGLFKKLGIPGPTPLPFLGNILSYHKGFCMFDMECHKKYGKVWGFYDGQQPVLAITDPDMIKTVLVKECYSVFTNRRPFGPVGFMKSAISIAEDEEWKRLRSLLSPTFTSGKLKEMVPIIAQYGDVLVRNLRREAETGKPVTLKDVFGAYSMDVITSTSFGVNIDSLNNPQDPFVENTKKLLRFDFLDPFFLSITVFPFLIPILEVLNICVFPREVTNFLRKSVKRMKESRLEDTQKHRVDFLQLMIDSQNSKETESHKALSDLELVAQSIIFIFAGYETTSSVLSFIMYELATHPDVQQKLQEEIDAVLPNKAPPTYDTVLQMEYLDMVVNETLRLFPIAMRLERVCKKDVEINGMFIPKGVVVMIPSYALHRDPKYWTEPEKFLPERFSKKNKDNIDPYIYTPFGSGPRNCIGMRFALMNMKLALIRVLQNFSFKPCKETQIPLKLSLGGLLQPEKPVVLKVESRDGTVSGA
SMILES,"activity, negative = inhibition",AC50
CC1(C)SC(=S)N(NC(=O)Nc2ccccc2)C1N(O)C(=O)Nc1ccccc1 (stereo not given),–,2.51 µM (active)
CCCOc1ccc(N2C(=O)CC(S/C(N)=N/N=C(\C)c3cccs3)C2=O)cc1 (stereo not given),7.2% [at 2.29 µM],–
Cc1cccc(NC(=O)c2onc3c2CCCC3)c1C,-26.3%,–
CCC(=O)c1ccc(OCc2ccc(C(=O)OC)cc2)c(OC)c1,–,4.47 µM (active)
CN(Cc1cc2ccccc2[nH]c1=O)S(C)(=O)=O,5.8% [at 11.4 µM],–
Cc1cc2c(nc1C)CCCCN2C[C@H](O)CN1CCCc2nc(-c3ccc(Br)cc3)ccc21,-29.7% [at 11.4 µM],–
Cn1nc(C(F)(F)F)c(/C=N/OC(=O)c2ccc(Cl)cc2)c1Cl,-0.892%,–
CCCc1c(-c2ccc(O)cc2)nn(-c2ccc(O)cc2)c1-c1ccc(O)cc1,–,2.51 µM (active)
O=C(O)CSc1ccn(Cc2ccccc2)c1,-1.15% [at 11.4 µM],–
Cc1noc(C)c1C(=O)N1CCC2(CCN(Cc3ccccc3)CC2)CC1,-9.16%,–
Cc1ccccc1NC(=O)/C(=C/c1ccccc1)c1ccccc1,12.5% [at 11.4 µM],–
CCn1c(CC(C)C)n[nH]c1=S,18.3%,–
Cc1cccn2c(=O)c(/C=N/O)c(N3CCCC3)nc12,–,12.6 µM (active)
CCC(=O)O[C@@H]1[C@H](C)O[C@H](O[C@H]2[C@@H](N(C)C)[C@H](O)[C@@H](O[C@@H]3[C@@H](CC=O)C[C@@H](C)[C@@H](O)/C=C\C=C/C[C@@H](C)OC(=O)C[C@@H](OC(=O)CC)[C@H]3OC)O[C@H]2C)C[C@]1(C)O,-19% [at 25.6 µM],–
NCCC(=O)NCCc1cnc[nH]1,-7.06% [at 25.6 µM],–
O=C(c1csnn1)N1CCC2(CCCN(c3ccccc3)C2)CC1,–,12.6 µM (active)
O=C(NC(=S)Nc1ccc(Oc2ccc(Cl)cc2)cc1)c1ccccc1,-13.5%,–
CC1=C(C(N)=O)C(c2cccs2)n2nc(-c3cccc(Cl)c3)nc2N1 (stereo not given),–,12.6 µM (active)
CC(=O)c1c(O)c(C)c(-c2ccccc2)n(-c2ccccc2)c1=O,-3.08%,–
O=C(Nc1ccc(-c2cn3ccccc3n2)cc1)c1cc(Br)ccc1O,-18.7% [at 11.4 µM],–
CC1=CC(=C2C(=O)c3ccccc3C2=O)C=C(C)N1Cc1ccco1,–,14.1 µM (active)
CSc1nc(C2CC2)cc(-c2cccs2)c1C#N,-28.1%,–

SMILES,"activity, negative = inhibition",AC50
O=C(c1ccncc1)N1CCC2(CC1)CCN(c1ccccn1)CC2,-20.5%,–
COc1cccc(-c2cncnc2NCc2cccnc2)c1,–,1.26 µM (active)
Cc1cc(C)c2c(N)c3ccccc3nc2n1,-24.9%,–
CCn1c2ccccc2c2cc(NS(=O)(=O)c3ccccc3C)ccc21,–,1 µM (active)
Cc1nc2c(C(=O)NCc3ccc4c(c3)OCO4)c[nH]n2c(=O)c1Cc1ccccc1F,–,2.24 µM (active)
O=C(CSc1nnc(Cn2nnc3ccccc32)o1)Nc1cccc(Cl)c1,–,8.91 µM (active)
CCC(C)NC(=O)C1CCCN(C(=O)NC2CCCCC2)C1 (stereo not given),10.7% [at 2.29 µM],–
CC(=O)n1nc(-c2ccco2)nc1N,-8.68%,–
Cc1cc(=O)oc2cc(O)ccc12,-8.45% [at 25.6 µM],–
Cc1ccc(C(=O)Cn2nnc3c(sc4nc5c(c(-c6ccccc6)c43)CCC5)c2=O)cc1,–,inactive
O=C(/C=C\c1ccc2c(c1)OCO2)c1ccc(F)cc1,–,3.16 µM (active)
CN1CCc2c(cc(O)c(O)c2Cl)[C@H](c2cccc(Cl)c2)C1,19.4%,–
COCCn1c(=O)c(-c2cccs2)nc2cnc(Oc3ccc(OC)cc3)nc21,–,0.794 µM (active)
COc1cccc(-c2nc(NCCc3c[nH]c4ccc(OC)cc34)c3ccccc3n2)c1,–,2 µM (active)
COCCN(C(=O)Nc1ccc(OC)cc1OC)C1CCN(C(C)=O)CC1,-11.9%,–
COc1ccccc1CC(=O)Nc1cc2oc3ccccc3c2cc1OC,–,7.08 µM (active)
COc1ccccc1Cn1c(=S)[nH]c2cc(C(=O)N3CCN(C)CC3)ccc2c1=O,12.8%,–
COc1ccc(N(C(=O)Cn2nnc3ccccc32)C2(C(=O)NC3CCCC3)CCCCC2)cc1,–,2 µM (active)
Clc1cccc(Cl)c1CSc1nnc(/C=C/c2ccccc2)o1,-16.1% [at 11.4 µM],–
CCOc1ccc(C(=O)O)cc1OC,-28.9%,–
Clc1cccc(C=NC=Nc2cccc(Cl)c2)c1,-25.5%,–
O=[N+]([O-])c1ccc(Cl)c(-c2ccc(/C=N/c3c(-c4ccco4)nc4ccccn34)o2)c1,-6.34%,–

SMILES,"activity, negative = inhibition",AC50
O=C(NNC(=O)c1cc(-c2ccc(Cl)c(Cl)c2)nc2ccccc12)Nc1ccccc1,-6.22% [at 2.29 µM],–
COc1ncc2nc(-c3cccs3)c(=O)n(Cc3ccc(F)cc3)c2n1,–,3.16 µM (active)
CCOC(=O)c1cc2sc(C)cc2n1CCCN1C(=O)c2ccccc2C1=O,–,3.16 µM (active)
O=C(C/C=N/OCc1ccc(Cl)cc1Cl)c1ccc(Cl)cc1,–,25.1 µM (active)
COc1ccccc1Nc1nc(-c2sc(NC(=O)c3ccc([N+](=O)[O-])cc3)nc2C)cs1,–,8.91 µM (active)
Cc1cccc(CNc2ncncc2-c2cccc(C#N)c2)c1,–,0.2 µM (active)
CCc1nc(N[C@H](C(=O)O)C(C)CC)c2oc3ccccc3c2n1 (stereo not given in full),-3.57%,–
O=c1c(-c2ccccc2)nc2cncnc2n1-c1ccccc1,-27.5%,–
Cc1ccc(Sc2ccc(NC(=O)c3ccc(S(C)(=O)=O)cc3Cl)cc2)cc1,-22.9%,–
CC(C)=NOC[C@@H](O)COCc1ccco1,-14.7% [at 11.4 µM],–
O=C(CSc1nc2ccccc2[nH]1)NCCN1CCCCC1,-14.7%,–
CCOC(=O)C(=CNc1ncccc1C)C(=O)OCC,–,12.6 µM (active)
Cc1cc([N+](=O)[O-])c(C)c(Br)c1C,-7.05% [at 11.4 µM],–
O=C(Nc1ccccn1)c1ccco1,10.3%,–
COc1cccc(-c2cncnc2NCCc2c[nH]c3ccc(OC)cc23)c1,–,0.501 µM (active)
CCCCCn1c(SCc2ccncc2)nc2cc(C(=O)NCc3ccco3)ccc2c1=O,–,0.794 µM (active)
COc1ncc2nc(-c3ccc(Cl)cc3)c(=O)n(C[C@H]3CCCO3)c2n1,–,10 µM (active)
c1csc(CNc2ccnc(-c3ccc4c(c3)OCO4)n2)c1,–,1 µM (active)
O=C(CNc1cccc(Cl)c1)c1ccc(Cl)cc1,-14.6%,–
Cc1ccc(O)c(C(=O)c2cc(C#N)c(=O)n(-c3c(C)n(C)n(-c4ccccc4)c3=O)c2)c1,–,5.62 µM (active)
O=C(Nc1ccn(Cc2ccccc2F)n1)c1ccc(COc2cc(Cl)ccc2Cl)o1,–,0.891 µM (active)

# Reference: PubChem BioAssay AID1851 (National Center for Advancing Translational Sciences (NCATS), 2009)
